From PubChem BioAssay
Nrf2 activator – activators of Nrf2 (ARE) signaling. AREc32 ARE-luciferase reporter (MCF7-derived line), luminescence, 24 h. hit rate 0.31% among 410,000. Potency, µM (top dose mostly 46.1 µM), for inactives: at the highest dose activation, actives largely listed as activators; note: potency is the fitted concentration of half-maximal effect; % of control where 0% means no effect; nearly all actives have a fitted effect of over 65% in size
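Steps: seed AREc32_Fluc cells (1000/well, 5% FBS OPTI-MEM); incubate overnight at 37 deg C; add 23 nL compound; incubate 24 hr; add Steady-Glo; hold 30 min RT; read luminescence.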
BRCA1 expr act – increases BRCA1 expression; MCF7-BRCA1-FFLuc reporter, luminescence, 48 h; response scale: scaled: vehicle 0%, 10 µM genistein 100%; Potency, µM (top dose mostly 46.1 µM), for inactives: top-dose activation, actives largely listed as activators; hit rate 1.1% among 380,000; AID 624202; note: potency is the fitted concentration of half-maximal effect; nearly all actives have a fitted effect of over 80% in size
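MCF7-BRCA1-FFLuc cells, 2000/well in phenol-red-free MEM, attached 2 h then treated 48 h at 37 C. Luciferase luminescence read 15 min after reagent; normalized to genistein maximum activation (10microM) and DMSO, concentration-response fitted.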
IL2 activator – IL-2 activation; IL-2 activation reporter assay, cell-based qHTS; stimulated with anti-CD3/CD4/CD28 beads; in transgenic mouse T cells; activation, % (series mostly up to about 46 µM); hit rate 0.065% among 360,000; in the data active = activation above about 50%; inconclusive = mostly about 30% to 49%; note: 0% is about no effect
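EGFP and DsRed fluorescence is measured by plate cytometry in unstimulated transgenic mouse T cells exposed to compound for 60 minutes, then stimulated 18 hours at 37 degrees C with anti-CD3/anti-CD4 beads plus anti-CD28.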
ELG1 repair inh – inhibitors of ELG1-dependent DNA repair in HEK293T cells | hit rate 2.3% among 330,000 | AID 504467 | HEK293T ELG1-luciferase reporter, luminescence, 16 h; DNA damage induced by 5-fluorouridine | Potency, µM (series often up to 46.1 µM), for inactives: at the highest dose activity change, negative = inhibition, hits mostly inhibitors; note: potency is the fitted concentration of half-maximal effect; % is set by controls: 0 for no effect and ±100 for the full control effect; nearly all actives have a fitted effect of over 55% in size
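Reporter activity after DNA damage by 5-fluorouridine is monitored. Compound-treated cells incubate 16 hr at 37 °C, then ONE-Glo is added for 30 min before luminescence reading.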
* hit, by the source's call; ? = inconclusive; . = no result given; [ ] = remark or other dose. An excerpt weighted towards active compounds, which were near 3.1% of everything screened. Unless noted, calls come from the whole dose curve; as a rule, active = well fitted curve in the direction sought with a large enough effect; inconclusive = small, poorly fitted or top-dose-only effect, or another doubt; inactive = no such curve, though single readings can be large; an effect the other way counts as inactive or inconclusive.

SMILES	Nrf2 activator	BRCA1 expr act	IL2 activator	ELG1 repair inh
N#CCCn1cc(/C=N/O)c(-c2ccccc2)n1	0%	0%	-2	23µM*
COC(=O)c1c(NC(=O)CN2CCN(C(=O)c3ccco3)CC2)c2cc(C)ccc2n1C	3%	-37%	-4	21µM*
CCOc1ccc(N(CC)S(=O)(=O)N2CCCC(C(=O)NCCc3ccccc3OC)C2)cc1 (configuration not stated)	1%	.	.	.
COc1ccccc1COn1c(=O)c(-c2ccco2)[n+]([O-])c2ccccc21	9%	-5%	0	?
O=C1C2C3C=CC(CC3)C2C(=O)N1/N=C/c1c[nH]c2ccccc12 (configuration not stated)	0%	8.9µM*	2	?
CCOC(=O)c1c(C)oc2nc(C)nc(N3CCN(c4cccc(C(F)(F)F)c4)CC3)c12	4%	.	.	.
CCCOC(=O)c1cccc(Nc2nc(-c3cccnc3)nc3ccccc23)c1	-3%	-94%	1	13µM*
O=C(CCl)N(c1ccccc1)c1c[nH]c2ccccc12	?	-94%	-6	21µM*
Cc1cccc(N=C2Sc3nc4c(C)c(C)ccc4cc3CN2CCN2CCOCC2)c1	5%	-42%	-2	9.2µM*
CCC(C)NS(=O)(=O)c1ccc(S(=O)(=O)N(CC(=O)Nc2ccccc2)Cc2ccco2)cc1 (configuration not stated)	3%	-51%	-4	18µM*
CCCCC(=O)Nc1cccc(NC(=O)c2ccc(Br)cc2)c1	3%	-28%	-1	-5%
CCCC/C=C1\CCc2c([nH]c3ccccc23)C1=O	?	1.4µM*	1	?
COc1ccc(-n2c(C)nc3cc(C(=O)NC4CCCC4)ccc32)cc1	0%	.	.	.
Cc1cc(N2CCN(C(=O)c3ccco3)CC2)n2nc(-c3cccc(F)c3)cc2n1	3%	-25%	0	16µM*
Cc1ccc(-n2nnnc2CNC(=O)c2ccc(F)cc2)cc1C	0%	.	.	.
O=[N+]([O-])c1ccc(-c2nc3ccc([N+](=O)[O-])cc3[nH]2)cc1	2%	-24%	0	?
O=C(Nc1cccnc1)C1(F)C(F)(F)C(F)(F)C(F)(F)C(F)(F)C1(F)F	10µM*	-44%	0	-3%
N#CCc1c(C#N)c(N)nc(N2CCN(Cc3ccc4c(c3)OCO4)CC2)c1C#N	3%	-39%	-1	18µM*
COC(=O)c1ccsc1NC(=O)CN1CCN(Cc2ccc3c(c2)OCO3)CC1	0%	0%	1	5.2µM*
CCOc1cc(C(=O)N2CC(=O)Nc3ccc(C)cc3C2c2ccccc2)cc(OCC)c1OCC (configuration not stated)	0%	.	.	.
CCN(CC)S(=O)(=O)c1ccc(C(=O)N2CC(=O)Nc3ccc(F)cc3C2c2ccccc2)cc1 (configuration not stated)	1%	.	.	.
CCOCC(=O)Nc1cc(C(=O)OC)ccc1C(=O)OC	-1%	-7%	6	9%
COc1cccc(Nc2nc(-c3ccccc3O)nc3ccccc23)c1	12%	-40%	64*	-23%
CCc1ccc(N=c2c([N+](=O)[O-])nn(-c3ccc4c(c3)OCCO4)n2O)cc1	4%	4µM*	-3	?
O=C(COC(=O)C12CC3CC(CC(Br)(C3)C1)C2)NCc1ccco1	.	9%	.	.
SMILES	Nrf2 activator	BRCA1 expr act	IL2 activator	ELG1 repair inh
Clc1nssc1=Nc1ccccc1	3%	-19%	-1	?
CC(C)(C)CNC(=O)c1cccc2c1C(=O)c1ccc(N3CCCC3)cc1S2(=O)=O	0%	-30%	1	16µM*
CCN1C(=O)/C(=C/C=C2/CCCN2C)OC1=S	0%	7.1µM*	-2	?
CCN(CC)c1ccc(/C=C2\C=Cc3ccccc32)cc1	.	4.5µM*	.	.
CC(/C=N/NC(=O)c1ccncc1)=C\c1ccc(C(C)C)cc1	0%	8.9µM*	2	?
Cc1cc(C)nc(NC(=NCCc2c[nH]c3ccccc23)NC(=O)Nc2cccc([N+](=O)[O-])c2)n1	0%	-56%	0	5.2µM*
O=C(CSc1nccn1Cc1ccc(F)cc1)NCc1ccco1	-1%	.	.	.
Nc1c(C(=O)Nc2ccc3c(c2)OCCO3)nnn1Cc1ccccc1Cl	4%	?	-1	?
CCOC(=O)Cc1c(C)nc2c(-c3cccc(Br)c3)cnn2c1C	0%	-46%	0	-3%
COc1cccc(-c2ccc3ncnc(NCc4cccnc4)c3c2)c1	-1%	0%	0	5.2µM*
COc1ccc(NC(=O)CCc2c(C)nn(-c3ccc(N4CCCC4)nn3)c2C)cc1Cl	7%	.	.	.
C=C[C@@H]1CN2CCC1C[C@H]2[C@H](O)c1ccnc2ccc(OC)cc12 (some centres not stated)	.	0%	.	.
CCOC(=O)C(=O)N(Nc1ccc(C)cc1)c1ccc(C)cc1	4%	11µM*	0	?
Cc1ccc(/C=C/C(=O)Nc2cccc(S(=O)(=O)N3CCOCC3)c2)o1	27%	-35%	0	-6%
CC(C)Oc1ccc(S(=O)(=O)N2CCCCC2)cc1NC(=O)C1=NN(c2ccccc2)C(=O)CC1	0%	-12%	-4	.
CCC(=O)c1ccc(OCC(=O)N2CCc3cc(OC)c(OC)cc3C2)cc1	0%	7%	1	-22%
CSc1ccc(CCNC(=O)Cn2nc(C)n3c(cc4sccc43)c2=O)cc1	-1%	.	.	.
COc1c(C)oc2cc(O)ccc2c1=O	0%	2%	-2	-7%
Cc1nc2ccn(Cc3cccnc3)c(=O)c2cc1C(=O)N1CCN(c2ccc(F)cc2)CC1	1%	.	.	.
Cn1nc(-c2ccc(C(=O)Nc3ccc(F)cc3)cc2)c2ccccc2c1=O	3%	-48%	0	7.3µM*
O=S(=O)(c1ccc(-c2cc(C(F)(F)F)on2)s1)N1CCN(c2ccc(F)cc2)CC1	-1%	.	.	.
CCOc1ccccc1CNC(=O)c1nn(C)c2c1CS(=O)(=O)c1ccccc1-2	0%	-1%	-1	16µM*
CCCC(C)C(=O)Nc1nc(C)c(-c2csc(Nc3cc(OC)ccc3OC)n2)s1 (configuration not stated)	-1%	-53%	-3	18µM*
Cc1cc2nc(-c3cccc(Br)c3)c(Cc3ccsc3)n2c(C)c1Br	28%	-15%	0	.
O=C(NCCc1ccccc1)c1nc2ncccn2n1	0%	5%	0	?
